According to PubChem BioAssay AID1159580 (chemical genetic matrix, 2015):
Hit rate of the full screen: of about 5,500 compounds, about 2,000 (36%) were called active. Roughly 18% stayed inconclusive and do not appear here. Cut-off read from the data, not from the text of the source: active = normalized growth mostly below about 0.91 (no sharp cut-off); inconclusive = no clear call, values can overlap the other calls; inactive = mostly above about 0.92. Some of the results follow.

Experiment: chemical genetic growth profiling, strain panel (AID 1159580);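 note: tested at 20 µM; growth read once vehicle control cultures reached saturation at 30 °C; 1 = growth at the plate median or of vehicle wells; lower values mean less growth of the strain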
Conditions: S. cerevisiae deletion strains, growth OD

Measured: normalized growth

CN=C(NC#N)NCCSCc1nc(N=C(N)N)cs1
inactive: locus YAL021C, strain ccr4, active compounds read low 0.966 | locus YAL026C, strain drs2, active compounds read low 0.981 | locus YAL030W, strain snc1, active compounds read low 0.998 | locus YBL061C, strain skt5, active compounds read low 0.988 | locus YBR009C, strain hhf1, active compounds read low 0.99 | locus YBR023C, strain chs3, active compounds read low 0.991 | locus YBR171W, strain sec66, active compounds read low 0.975 | locus YBR231C, strain swc5, active compounds read low 0.986 | locus YBR279W, strain paf1, active compounds read low 0.99 | locus YCL011C, strain gbp2, active compounds read low 0.966 | locus YCL016C, strain dcc1, active compounds read low 0.984 | locus YCL061C, strain MRC1, active compounds read low 0.974 | locus YCL069W, strain vba3, active compounds read low 0.978 | locus YCR088W, strain abp1, active compounds read low 0.967 | locus YDL005C, strain med2, active compounds read low 0.986 | locus YDL040C, strain nat1, active compounds read low 0.994 | locus YDR001C, strain nth1, active compounds read low 0.978 | locus YDR069C, strain doa4, active compounds read low 0.988 | locus YDR137W, strain rgp1, active compounds read low 0.977 | locus YDR159W, strain sac3, active compounds read low 0.985 | locus YDR195W, strain ref2 0.957 | locus YDR297W, strain sur2, active compounds read low 0.976 | locus YDR334W, strain swr1, active compounds read low 0.944 | locus YDR335W, strain msn5, active compounds read low 0.974 | locus YDR392W, strain spt3, active compounds read low 0.977 | locus YEL003W, strain gim4, active compounds read low 0.977 | locus YEL037C, strain rad23, active compounds read low 0.937 | locus YEL061C, strain CIN8 (second series), active compounds read low 0.979 | locus YER015W, strain faa2, active compounds read low 0.981 | locus YER016W, strain bim1, active compounds read low 0.99 | locus YER111C, strain swi4, active compounds read low 0.993 | locus YER155C, strain BEM2 (second series), active compounds read low 0.99 | locus YFR010W, strain ubp6, active compounds read low 0.96 | locus YGL167C, strain pmr1, active compounds read low 0.982 | locus YGL173C, strain kem1, active compounds read low 0.983 | locus YGL227W, strain vid30, active compounds read low 0.981 | locus YGL240W, strain doc1, active compounds read low 0.991 | locus YGL253W, strain hxk2, active compounds read low 0.998 | locus YHR013C, strain ard1, active compounds read low 0.97 | locus YHR027C, strain rpn1, active compounds read low 0.984 | locus YHR142W, strain chs7, active compounds read low 0.947 | locus YJL092W, strain hpr5, active compounds read low 0.978 | locus YJL095W, strain BCK1 (second series), active compounds read low 0.984 | locus YJL115W, strain asf1, active compounds read low 0.959 | locus YJL129C, strain trk1, active compounds read low 0.971 | locus YJL154C, strain vps35, active compounds read low 0.979 | locus YJL164C, strain tpk1, active compounds read low 0.989 | locus YJL166W, strain qcr8, active compounds read low 0.987 | locus YJL187C, strain SWE1, active compounds read low 0.985 | locus YKL160W, strain elf1, active compounds read low 0.975 | locus YKR026C, strain gcn3, active compounds read low 0.963 | locus YKR091W, strain srl3, active compounds read low 0.986 | locus YLL001W, strain dnm1, active compounds read low 0.985 | locus YLL026W, active compounds read low 0.98 | locus YLL041C, strain sdh2, active compounds read low 0.973 | locus YLR027C, strain aat2, active compounds read low 0.984 | locus YLR221C, strain rsa3, active compounds read low 0.987 | locus YLR258W, strain gsy2, active compounds read low 0.996 | locus YLR262C, strain YPT6 (second series), active compounds read low 0.984 | locus YLR320W, strain mms22, active compounds read low 0.99 | locus YLR342W, strain FKS1, active compounds read low 0.987 | locus YLR357W, strain rsc2, active compounds read low 0.977 | locus YLR370C, strain arc18, active compounds read low 0.983 | locus YLR384C, strain iki3, active compounds read low 0.991 | locus YML120C, strain ndi1, active compounds read low 0.949 | locus YMR058W, strain fet3, active compounds read low 0.966 | locus YMR125W, strain sto1, active compounds read low 0.992 | locus YMR129W, active compounds read low 0.981 | locus YMR205C, strain PFK2, active compounds read low 0.994 | locus YMR231W, strain pep5, active compounds read low 0.984 | locus YNL071W, strain lat1, active compounds read low 0.977 | locus YNL209W, strain ssb2, active compounds read low 0.982 | locus YNL248C, strain rpa49, active compounds read low 0.94 | locus YNL322C, strain KRE1 (second series), active compounds read low 0.984 | locus YNR049C, strain mso1, active compounds read low 0.982 | locus YOR001W, strain rrp6, active compounds read low 0.975 | locus YOR070C, strain gyp1, active compounds read low 0.999 | locus YOR080W, strain dia2, active compounds read low 0.974 | locus YOR083W, strain WHI5, active compounds read low 0.975 | locus YOR106W, strain vam3, active compounds read low 0.983 | locus YOR265W, strain rbl2, active compounds read low 0.991 | locus YOR270C, strain vph1, active compounds read low 0.983 | locus YOR290C, strain snf2, active compounds read low 1.01 | locus YPL051W, strain arl3, active compounds read low 0.981 | locus YPL078C, strain atp4, active compounds read low 0.976 | locus YPL106C, strain sse1, active compounds read low 0.984 | locus YPL240C, strain hsp82, active compounds read low 0.971
